# Test results: publication PMC5540273 (PLoS ONE, 2017)
# How the values were obtained:
# Conditions in all cases: concentration: 1 μM, replicates: in singlicate; n = 1
# PAK3 = tested on: PAK3
# PAK4 = tested on: PAK4
# PAK6 = tested on: PAK6
# PAK7 = tested on: PAK7
# PCTK1 = tested on: T1, PCTK1
# T1 construct: gene CDK16
# PCTK2 = tested on: T2, PCTK2
# T2 construct: gene CDK17
# PCTK3 = tested on: T3, PCTK3
# T3 construct: gene CDK18
# PDGFRA = tested on: PDGFRA
# PDGFRB = tested on: PDGFRB
# PDPK1 = tested on: PDPK1
# 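Further: KINOMEscan kinase panel screen.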
Compound,%Inh (PAK3),%Inh (PAK4),%Inh (PAK6),%Inh (PAK7),%Inh (PCTK1),%Inh (PCTK2),%Inh (PCTK3),%Inh (PDGFRA),%Inh (PDGFRB),%Inh (PDPK1)
CS(=O)(=O)CCNCc1nc(-c2ccc3ncnc(Nc4ccc(OCc5ccccc5)c(Cl)c4)c3c2)cs1.Cl [GW582764],24%,0%,0%,0%,6%,0%,17%,0%,8%,0%
COc1cccc(NC(=O)Nc2ccc(C)c(-c3ccc(C(=O)Nc4ccncc4)cc3)c2)c1 [GSK1398474],27%,0%,0%,26%,0%,11%,13%,48%,100%,27%
Cn1cncc1C(=O)NC1CCN(c2ccnc(Nc3ccc(F)cc3)n2)C1 (stereo not shown) [GSK1379717],0%,0%,0%,0%,4%,0%,16%,2%,14%,0%
CN1c2ccc(-c3ccc(C(N)=O)cc3)cc2-c2[nH]ncc2S1(=O)=O,0%,5%,0%,0%,0%,0%,0%,0%,0%,21%
